Experimental findings from ChEMBL document CHEMBL3988442, “University of Dundee, Small-Polar-MMV Screening Library” (2021) are described below.

Screen size: about 48,000 compounds; about 13,000 (27%) showed an effect of 50% or more. The list shows a part of the results.

The experiment relates to Wolbachia pipientis. The experiment in a line: Anti-Wolbachia Cell-Based Screen. It counts as functional. More on the design: scale not given: in the data most compounds retested in dose-response had high values. The conditions noted are these: 5 µM.
Take `CCN(CCC(=O)OC)S(=O)(=O)c1cnc2c(c1)c(C)nn2C`: the “Percent Effect” value is on record as 10.85%.

Consider `Cc1cnc(C(=O)N2CCCCC2c2[nH]ncc2S(C)(=O)=O)cn1` (stereo unspecified), for which the “Percent Effect” value is -8.056%.

Turning to `CC(C)n1c(C2CCCN(CC(N)=O)C2)nc2ccccc21` (stereo unspecified), the “Percent Effect” value is -123.1%.

In the case of `Cn1cc2c(n1)C(CNC(=O)Cc1ccsc1)OCC2` (stereo unspecified), the “Percent Effect” value is given as 6.682%.

In the case of `O=C(O)Cn1nc(C2CC2)c2c(-c3ccco3)ccnc21`, the “Percent Effect” value is on record as 121.5%.

Regarding `CC(C)c1ncc2c(n1)CN(Cc1nc3c(F)cccc3[nH]1)CC2`, the “Percent Effect” value was -0.8884%.

Turning to `CC(c1ccon1)N(C)S(=O)(=O)NCc1ccccc1` (stereo unspecified), the “Percent Effect” value was determined as 110%.

`Cc1cc(Cc2ccccc2)cc(C2CCCNC2)n1` (stereo unspecified): the “Percent Effect” value was 107.8%.

On to `CCNC(=O)NC(=O)CSC(C)c1ccccc1F` (stereo unspecified), for which the “Percent Effect” value was -4.407%.

On to `Cc1nc(-c2cccc(C(=O)O)c2)c[nH]1`, for which the “Percent Effect” value is on record as 12.51%.

As to `CC(NCCN1CCC(N(C)C)CC1)c1ccc(F)cc1N(C)C` (stereo unspecified), the “Percent Effect” value was -1.854%.

`Cc1cc(C)n(CC2CCCN2CC(=O)NC2CCOCC2)n1` (stereo unspecified): the “Percent Effect” value is recorded as -0.8879%.

As to `COc1cc(C2CC(=O)c3c(O)cc(O)cc3O2)ccc1O` (stereo unspecified), the “Percent Effect” value was found to be 4.847%.

Regarding `Cc1ccc(CN2CC(O)CN(C(=O)C3CC3)CC2=O)cc1` (stereo unspecified), the “Percent Effect” value is reported as 98.84%.

As for `CC(C)c1cc(NCC2(Cn3cccn3)CC2)nc(N)n1`, the “Percent Effect” value is 7.043%.

Turning to `Cn1cnc(S(=O)(=O)NCC2(O)CCc3ccccc32)c1` (stereo unspecified), the “Percent Effect” value is recorded as -54.8%.

Take `CC(C)(C)c1noc(CCCC(=O)N2CCNC(=O)C2)n1`: the “Percent Effect” value is -4.153%.

Turning to `CC(NC(=O)NCCOc1ccc(Cl)cc1)c1nncn1C` (stereo unspecified), the “Percent Effect” value is given as 7.354%.

As for `Cc1ccc(OC2(C(=O)O)CCN(C/C=C/c3ccco3)CC2)cc1`, the “Percent Effect” value is reported as -1.713%.

Take `O=C(C1CCCCC1)N1CCN(Cc2nc(-c3ccco3)no2)CC1`: the “Percent Effect” value was found to be 98.36%.

In the case of `CNc1nc2c(c(C(=O)N3CCCC3)n1)CN(C(=O)CCSC)CC2`, the “Percent Effect” value is 109.5%.

On to `COc1cccc(N2CCN(Cc3ccc4occc4c3)CC2=O)c1`, for which the “Percent Effect” value came out at 113.8%.

`CCc1c(C)nc(C)nc1N1CCC(NCCSc2nnnn2C)CC1`: the “Percent Effect” value was 11.48%.

Regarding `Cc1ccc(N2CCCC3(CCN(C(=O)c4sccc4C)C3)C2)nn1` (stereo unspecified), the “Percent Effect” value was -21.87%.

As for `Cc1noc(C)c1CN(C)C(=O)NC1CCN(c2ncccn2)CC1`, the “Percent Effect” value is on record as -8.201%.

On to `O=C(C1CNCCO1)N1CCCC(c2ccccc2)(c2ccccc2)C1` (stereo unspecified), for which the “Percent Effect” value is -4.785%.

As for `CC(C#N)NS(=O)(=O)c1ccc2c(c1)N(C)CCC2` (stereo unspecified), the “Percent Effect” value came to -3.388%.

In the case of `COC(=O)c1cccc(C(=O)N2CCN(c3cccc(C)c3C)CC2)n1`, the “Percent Effect” value is reported as -16.02%.

Regarding `CCN1CCn2c(C)cnc2C12CCN(C(=O)N(C)C)CC2.O=C(O)C(F)(F)F.O=C(O)C(F)(F)F`, the “Percent Effect” value was 107%.

On to `COCCN1CCC2(CC1)CC(c1cccnc1)C(=O)N2C` (stereo unspecified), for which the “Percent Effect” value was 119.4%.

On to `CN(C)c1ccc(CCNC(=O)NCc2ccc(N(C)C)nc2)cc1`, for which the “Percent Effect” value is listed as 5.041%.

As to `CC(=O)Nc1cccc(Cn2nc(C)nc2C)c1`, the “Percent Effect” value is on record as 5.981%.

In the case of `Fc1ccc(CCC2CCCN(Cc3c[nH]cn3)C2)c(F)c1` (stereo unspecified), the “Percent Effect” value is given as -3.071%.

On to `Cc1nc(C)n(CC2CCCN2Cc2ncc(C(C)(C)C)o2)n1` (stereo unspecified), for which the “Percent Effect” value was 109.1%.

Turning to `Cc1cnc(N2CCc3cc(C(=O)O)c(N(C)C)nc3CC2)nc1.O=C(O)C(F)(F)F`, the “Percent Effect” value is recorded as 100.3%.

As to `COCCOc1ccnc(-c2noc([C@@H]3CCCN3C3CCC3)n2)c1`, the “Percent Effect” value worked out at -11.59%.

As for `COc1cccc(OCc2cc(C(=O)N3CC(O)C3)n[nH]2)c1`, the “Percent Effect” value was -9.479%.

For the molecule `COCC1COCCC12CCN(C(=O)CC1=CCCCC1)CC2` (stereo unspecified), the “Percent Effect” value was -25.41%.

Consider `Cc1ccc(C)c(-c2csc(N)c2C#N)c1`, for which the “Percent Effect” value is -0.8217%.

Take `CCCc1cc(=O)[nH]c2nnc(SCC(=O)OC)n12`: the “Percent Effect” value was 10.3%.

As to `Cc1cc(=O)c(C(=O)N(C)Cc2ccc(Cl)c(F)c2)c[nH]1`, the “Percent Effect” value is reported as 0.1621%.

`Cc1cc(CN2CCCC2)cc(Oc2ccc(C(F)(F)F)cn2)c1`: the “Percent Effect” value is listed as 9.077%.

As for `CCC(NC(=O)NCc1ccoc1C)c1c(C)nn(C)c1C` (stereo unspecified), the “Percent Effect” value is 3.251%.

For `CC(C)c1ccc(/C=C/CC(=O)NC2CCN(C(N)=O)CC2)cc1`, the “Percent Effect” value was found to be -28.76%.

For `COc1ccc(N2CCN(C(=O)CCn3nccc3C)C(C)C2)cc1` (stereo unspecified), the “Percent Effect” value is reported as -2.814%.

Regarding `O=C(N1CCCC1)N1CCOCC2(C1)CN(c1ccccc1)C(=O)CO2` (stereo unspecified), the “Percent Effect” value stood at 96.63%.

On to `COc1cc(/C=C/c2ncc(C(=O)O)s2)cc(Cl)c1O`, for which the “Percent Effect” value is recorded as 10.97%.

Take `CCc1nnnn1Cc1csc(N(C)C(C)=O)n1`: the “Percent Effect” value was determined as 97.38%.

For `CC(=O)N1CCOCC2(CCN(Cc3ccc(C)s3)CC2)C1.O=C(O)C(F)(F)F`, the “Percent Effect” value is recorded as -6.944%.

With `Cc1cc(C[C@@H]2COC[C@H]2NCc2ccccc2C(F)(F)F)on1.O=C(O)CC(O)(CC(=O)O)C(=O)O`, the “Percent Effect” value was -4.697%.

As to `Cc1cnn(CCCNC(=O)NC2CCN(CC(F)(F)F)C2=O)c1` (stereo unspecified), the “Percent Effect” value was -8.389%.
